The panel holds about 83,000 compounds, 20% with a hit somewhere; the sample as a whole holds those more often.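 Testing used 96-well plates and a 48-hour single-concentration exposure. Example: -40 means 40% of the starting cells died.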 A number with no mark means an inactive call. Active and inactive are the calls of the source. Rule for the calls: active = growth percent below 10; inactive = the rest.
Tests used:
Assay in all cases: NCI-60 one-dose screen, 48 h (100 = growth as untreated, 0 = no growth, -100 = all killed)
[1] = test system: RPMI-8226 leukemia; settings: 10 µM unless noted
[2] = test system: OVCAR-8 ovarian; settings: 10 µM unless noted
[3] = test system: OVCAR-5 ovarian; settings: 10 µM unless noted
[4] = test system: OVCAR-4 ovarian; settings: 10 µM unless noted
[5] = test system: SK-OV-3 ovarian; settings: 10 µM unless noted
[6] = test system: IGROV1 ovarian; settings: 10 µM unless noted
[7] = test system: OVCAR-3 ovarian; settings: 10 µM unless noted
[8] = test system: HS 578T breast; settings: 10 µM unless noted
[9] = test system: NCI/ADR-RES ovarian; settings: 10 µM unless noted
[10] = test system: T-47D breast; settings: 10 µM unless noted
[11] = test system: BT-549 breast; settings: 10 µM unless noted
[12] = test system: MDA-MB-435 melanoma; settings: 10 µM unless noted
[13] = test system: SW-620 colon; settings: 10 µM unless noted
[14] = test system: MCF7 breast; settings: 10 µM
[15] = test system: HCT-116 colon; settings: 10 µM unless noted
[16] = test system: HCC-2998 colon; settings: 10 µM unless noted
[17] = test system: KM12 colon; settings: 10 µM unless noted

Row | Structure (SMILES) | growth [1] | growth [2] | growth [3] [%] | growth [4] | growth [5] [%] | growth [6] [%] | growth [7] | growth [8] [%] | growth [9] | growth [10] | growth [11] | growth [12] | growth [13] [%] | growth [14] | growth [15] | growth [16] [%] | growth [17] [%]
1 | COc1ccc(CCN2C(=O)/C(=C/c3ccc(C4Oc5ccccc5C5CC(c6cccc(OC)c6)=NN54)cc3)SC2=S)cc1 (stereo not given) | 103% | 102% | 99.9 | 98.9% | 97.7 | 104 | 102% | 101 | 104% | 100% | 108% | 104% | 98.4 | 93% | 102% | 98.6 | 
2 | O=S(=O)(c1ccccc1)n1cc2c(c1-c1ccccc1)CCc1sc(Nc3ccccc3)nc1-2 | 67.7% | 79.8% | 94.4 | 75.2% | 99.7 | 115 | 72.5% | 98.3 | 76.8% | 64.1% | 103% | 88% | 94.4 | 72.9% | 83.3% | 110 | 
3 | COc1cc(NC(=O)CCSc2nc3ccccc3c(=O)n2Cc2ccccc2)cc(OC)c1OC | 56.9% | 79.3% | 91 | 63.4% | 99.3 | 99.4 | 88.1% | 77.3 | 82.1% | 78.1% | 86% | 89.9% | 93.6 | 84.1% | 83.7% | 99.6 | 87.1
4 | Cc1[nH]c2ccccc2c(=O)c1CC=C(Cl)Cl | -20.7% (active) | -84% (active) | 40.1 | -18.6% (active) | 86.5 | 29.4 | 40.9% | 84.2 | 52.4% | -26.4% (active) | 135% | 47.5% | 10.5 | -88.7% (active) | -65.6% (active) | 59.3 | 18.2
5 | CC(C)CCNCC(O)Cn1c2ccccc2c2ccccc21 (stereo not given) | -24% (active) | 6.95% (active) | 41.3 | 21.8% | 28.5 | 10.3 | -36.2% (active) | 24.3 | 20% | 12.2% | 84.3% | 5.65% (active) | 12.5 | 8.76% (active) | 4% (active) | 12.1 | 15.7
6 | CCN1C(=O)N(CC)C2C1NN=c1s/c(=C3\C(=O)N(C(C)C)c4ccccc43)c(=O)n12 (stereo not given) | 7.53% (active) | 12.6% | 54.2 | 58.1% | 29.7 | 36.5 | 5.56% (active) | 36.7 | 7.06% (active) | 68.1% | 6.02% (active) | -12.1% (active) | 27.1 | 20.5% | 10.1% | 20.3 | 
7 | Nc1ccn(C2O[C@H](CO)[C@@H](O)[C@H]2O)c(=O)n1 (stereo not given in full) | 49.8% | 58.5% | 104 | 72.3% | 90.2 | 82.9 | 88.7% | 106 | 70.1% | 99.2% | 111% | 88.8% | 72.7 | 63.1% | 64.4% | 99 | 
8 | CSc1nc2c(c(=O)[nH]1)N=C1c3ccccc3C(=O)C1C(c1ccc(F)cc1)N2 (stereo not given) | 68.4% | 78.9% | 93.6 | 41.2% | 79.4 | 58.3 | 21.7% | 66.8 | 57.5% | 72.9% | 97.2% | -2.38% (active) | 54.5 | 40.4% | 48.4% | 64.9 | 41.7
9 | CC(=O)n1cc(-c2c[nH]c3ccccc23)c(-c2ccc(Cl)cc2)n1 | 86.5% | 96.8% | 94.2 | 62% | 95.9 | 74.9 | 90% | 94 | 86.4% | 72.7% | 76.8% | 88.5% | 89 | 71.5% | 61.7% | 109 | 
10 | CCCCC(O)(c1ccc(Cl)cc1)C(CN1CCOCC1)c1ccc(Cl)cc1 (stereo not given) | 18.5% | 22.3% | 83.1 | 32% | 81.1 | 40 | 3.29% (active) | 40 | 29.9% | 32% | 59.5% | 26.2% | 47.1 | 17.7% | 33.2% | 24.6 | 32.5
